Columns and labels:
Test in all cases: log2 ratio of Biotin-Ahx-Ub-VS probe labelling (fragment/DMSO); higher = less target engagement (more negative = stronger competition), active = hit call of the paper (q ≤ 0.05, log2 ratio ≤ -1)
Conditions in all cases: compound concentration: 200 uM; treatment time: 3 h
[1] = molecular target: USP34 (UniProt Q70CQ2)
How it was run: (§1)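 Fragment (200 µM) or vehicle was incubated for 3 h with triplicate HEK293T lysate samples of 495 µg, which were then treated with Biotin-Ahx-Ub-VS at 0.5 µM final for 1 h. Labelled DUBs were enriched on NeutrAvidin, digested with LysC and trypsin, and analysed by diaPASEF LC-MS/MS. Values are average log2 fragment/vehicle ratios from an unpaired t-test on global-median-normalised Spectronaut label-free quantities, using proteins with ≥2 unique peptides.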

[2] = molecular target: T1, USP36 (UniProt Q9P275)
T1 sequence (whole entry): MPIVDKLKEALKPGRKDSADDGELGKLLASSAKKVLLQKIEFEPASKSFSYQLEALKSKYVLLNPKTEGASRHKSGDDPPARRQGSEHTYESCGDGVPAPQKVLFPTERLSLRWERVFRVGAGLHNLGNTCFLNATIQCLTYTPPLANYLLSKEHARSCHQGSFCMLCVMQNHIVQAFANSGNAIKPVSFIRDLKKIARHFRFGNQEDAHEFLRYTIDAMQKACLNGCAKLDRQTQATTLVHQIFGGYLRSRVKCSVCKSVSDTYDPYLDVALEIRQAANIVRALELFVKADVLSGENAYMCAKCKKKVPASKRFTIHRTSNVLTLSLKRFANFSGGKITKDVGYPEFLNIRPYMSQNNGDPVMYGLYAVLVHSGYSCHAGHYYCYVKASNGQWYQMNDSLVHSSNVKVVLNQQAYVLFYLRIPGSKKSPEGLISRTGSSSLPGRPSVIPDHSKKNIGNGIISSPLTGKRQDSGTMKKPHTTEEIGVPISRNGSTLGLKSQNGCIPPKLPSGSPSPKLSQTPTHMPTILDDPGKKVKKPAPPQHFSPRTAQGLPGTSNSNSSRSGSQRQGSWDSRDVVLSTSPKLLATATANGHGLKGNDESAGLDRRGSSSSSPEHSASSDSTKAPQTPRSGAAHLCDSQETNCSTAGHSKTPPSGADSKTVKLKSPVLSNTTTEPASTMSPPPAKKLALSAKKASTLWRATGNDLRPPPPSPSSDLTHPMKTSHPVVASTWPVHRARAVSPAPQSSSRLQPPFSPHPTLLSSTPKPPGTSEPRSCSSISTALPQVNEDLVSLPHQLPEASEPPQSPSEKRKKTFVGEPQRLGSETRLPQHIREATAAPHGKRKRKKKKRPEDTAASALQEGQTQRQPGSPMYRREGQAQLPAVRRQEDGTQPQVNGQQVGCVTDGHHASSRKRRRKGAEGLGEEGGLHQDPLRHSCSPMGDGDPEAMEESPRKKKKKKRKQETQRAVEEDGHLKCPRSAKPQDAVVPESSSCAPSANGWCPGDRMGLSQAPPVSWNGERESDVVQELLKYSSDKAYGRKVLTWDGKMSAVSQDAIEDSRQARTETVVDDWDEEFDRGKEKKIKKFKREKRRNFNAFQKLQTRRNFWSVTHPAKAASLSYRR
How it was run: as §1

[3] = molecular target: T2, USP38 (UniProt Q8NB14)
T2 sequence (whole entry): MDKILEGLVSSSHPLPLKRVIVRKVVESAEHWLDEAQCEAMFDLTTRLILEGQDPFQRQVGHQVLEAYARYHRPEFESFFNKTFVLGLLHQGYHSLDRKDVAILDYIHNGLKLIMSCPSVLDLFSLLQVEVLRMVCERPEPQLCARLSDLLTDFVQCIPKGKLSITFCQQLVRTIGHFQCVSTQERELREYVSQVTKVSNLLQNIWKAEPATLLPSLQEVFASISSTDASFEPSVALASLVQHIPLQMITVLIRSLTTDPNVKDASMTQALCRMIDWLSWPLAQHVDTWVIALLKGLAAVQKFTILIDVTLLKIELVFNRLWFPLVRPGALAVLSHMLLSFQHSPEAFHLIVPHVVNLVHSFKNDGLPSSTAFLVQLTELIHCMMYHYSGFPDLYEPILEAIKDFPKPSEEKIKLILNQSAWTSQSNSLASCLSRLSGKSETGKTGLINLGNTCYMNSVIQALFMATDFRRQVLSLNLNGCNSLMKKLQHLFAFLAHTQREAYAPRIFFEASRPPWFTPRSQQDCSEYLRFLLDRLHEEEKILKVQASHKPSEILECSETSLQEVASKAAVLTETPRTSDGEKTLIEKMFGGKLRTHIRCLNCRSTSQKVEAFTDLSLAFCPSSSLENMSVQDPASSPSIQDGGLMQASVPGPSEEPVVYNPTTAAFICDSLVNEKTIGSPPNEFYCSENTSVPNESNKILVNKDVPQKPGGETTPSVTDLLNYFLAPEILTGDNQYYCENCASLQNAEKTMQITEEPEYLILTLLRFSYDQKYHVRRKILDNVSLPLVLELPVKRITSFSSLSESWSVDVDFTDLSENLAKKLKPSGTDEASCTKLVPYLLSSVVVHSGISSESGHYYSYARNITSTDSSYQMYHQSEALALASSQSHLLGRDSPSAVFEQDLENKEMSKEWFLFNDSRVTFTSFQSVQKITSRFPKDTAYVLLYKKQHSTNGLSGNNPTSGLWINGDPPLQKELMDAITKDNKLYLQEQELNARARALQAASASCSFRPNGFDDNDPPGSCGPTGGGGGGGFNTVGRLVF
How it was run: as §1

[4] = molecular target: T3, USP39 (UniProt Q53GS9)
T3 sequence (whole entry): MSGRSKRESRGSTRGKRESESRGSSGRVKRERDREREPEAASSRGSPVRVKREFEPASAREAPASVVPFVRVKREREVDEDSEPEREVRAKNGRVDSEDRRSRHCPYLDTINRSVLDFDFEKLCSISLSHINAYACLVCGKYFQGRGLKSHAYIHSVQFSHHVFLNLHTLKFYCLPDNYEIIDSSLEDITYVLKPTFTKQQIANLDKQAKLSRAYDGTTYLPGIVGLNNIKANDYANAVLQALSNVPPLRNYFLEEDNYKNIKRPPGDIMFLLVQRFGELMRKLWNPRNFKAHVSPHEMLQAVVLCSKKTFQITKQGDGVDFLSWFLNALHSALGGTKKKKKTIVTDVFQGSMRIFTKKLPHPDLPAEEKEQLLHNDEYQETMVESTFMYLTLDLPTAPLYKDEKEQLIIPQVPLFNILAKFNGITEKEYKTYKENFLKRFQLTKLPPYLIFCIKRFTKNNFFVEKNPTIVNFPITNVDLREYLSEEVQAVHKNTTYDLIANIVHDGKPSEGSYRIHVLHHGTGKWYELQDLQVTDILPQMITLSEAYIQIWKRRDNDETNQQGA
How it was run: as §1

[5] = molecular target: T4, USP4 (UniProt Q13107)
T4 sequence (whole entry): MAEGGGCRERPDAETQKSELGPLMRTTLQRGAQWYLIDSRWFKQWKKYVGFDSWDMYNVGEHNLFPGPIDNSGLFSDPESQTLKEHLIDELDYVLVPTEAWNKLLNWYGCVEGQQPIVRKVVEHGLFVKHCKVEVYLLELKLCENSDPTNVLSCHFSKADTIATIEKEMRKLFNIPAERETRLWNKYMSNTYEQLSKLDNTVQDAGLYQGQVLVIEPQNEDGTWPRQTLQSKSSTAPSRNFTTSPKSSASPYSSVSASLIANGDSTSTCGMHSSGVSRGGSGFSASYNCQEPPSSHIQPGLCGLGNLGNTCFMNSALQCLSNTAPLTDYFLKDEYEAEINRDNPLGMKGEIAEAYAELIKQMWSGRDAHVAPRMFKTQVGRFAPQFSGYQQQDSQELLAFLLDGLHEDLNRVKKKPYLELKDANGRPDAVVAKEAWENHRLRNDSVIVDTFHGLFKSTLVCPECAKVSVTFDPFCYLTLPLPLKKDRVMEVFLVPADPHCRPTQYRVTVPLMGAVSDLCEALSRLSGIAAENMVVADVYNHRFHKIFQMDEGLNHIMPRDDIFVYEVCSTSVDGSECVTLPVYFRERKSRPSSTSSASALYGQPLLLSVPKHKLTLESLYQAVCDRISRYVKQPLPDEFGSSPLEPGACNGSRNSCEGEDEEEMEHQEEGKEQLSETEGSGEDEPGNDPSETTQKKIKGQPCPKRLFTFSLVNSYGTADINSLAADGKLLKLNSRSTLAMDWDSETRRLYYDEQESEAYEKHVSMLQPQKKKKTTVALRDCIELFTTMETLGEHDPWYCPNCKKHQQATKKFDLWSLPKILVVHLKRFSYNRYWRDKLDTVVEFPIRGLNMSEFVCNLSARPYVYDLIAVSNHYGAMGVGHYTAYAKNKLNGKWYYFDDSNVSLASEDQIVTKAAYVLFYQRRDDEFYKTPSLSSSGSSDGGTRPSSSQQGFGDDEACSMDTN
How it was run: as §1

Measured: log2 ratio of Biotin-Ahx-Ub-VS probe labelling

Chain of USP34 (Q70CQ2 whole entry, the tested form may be a part): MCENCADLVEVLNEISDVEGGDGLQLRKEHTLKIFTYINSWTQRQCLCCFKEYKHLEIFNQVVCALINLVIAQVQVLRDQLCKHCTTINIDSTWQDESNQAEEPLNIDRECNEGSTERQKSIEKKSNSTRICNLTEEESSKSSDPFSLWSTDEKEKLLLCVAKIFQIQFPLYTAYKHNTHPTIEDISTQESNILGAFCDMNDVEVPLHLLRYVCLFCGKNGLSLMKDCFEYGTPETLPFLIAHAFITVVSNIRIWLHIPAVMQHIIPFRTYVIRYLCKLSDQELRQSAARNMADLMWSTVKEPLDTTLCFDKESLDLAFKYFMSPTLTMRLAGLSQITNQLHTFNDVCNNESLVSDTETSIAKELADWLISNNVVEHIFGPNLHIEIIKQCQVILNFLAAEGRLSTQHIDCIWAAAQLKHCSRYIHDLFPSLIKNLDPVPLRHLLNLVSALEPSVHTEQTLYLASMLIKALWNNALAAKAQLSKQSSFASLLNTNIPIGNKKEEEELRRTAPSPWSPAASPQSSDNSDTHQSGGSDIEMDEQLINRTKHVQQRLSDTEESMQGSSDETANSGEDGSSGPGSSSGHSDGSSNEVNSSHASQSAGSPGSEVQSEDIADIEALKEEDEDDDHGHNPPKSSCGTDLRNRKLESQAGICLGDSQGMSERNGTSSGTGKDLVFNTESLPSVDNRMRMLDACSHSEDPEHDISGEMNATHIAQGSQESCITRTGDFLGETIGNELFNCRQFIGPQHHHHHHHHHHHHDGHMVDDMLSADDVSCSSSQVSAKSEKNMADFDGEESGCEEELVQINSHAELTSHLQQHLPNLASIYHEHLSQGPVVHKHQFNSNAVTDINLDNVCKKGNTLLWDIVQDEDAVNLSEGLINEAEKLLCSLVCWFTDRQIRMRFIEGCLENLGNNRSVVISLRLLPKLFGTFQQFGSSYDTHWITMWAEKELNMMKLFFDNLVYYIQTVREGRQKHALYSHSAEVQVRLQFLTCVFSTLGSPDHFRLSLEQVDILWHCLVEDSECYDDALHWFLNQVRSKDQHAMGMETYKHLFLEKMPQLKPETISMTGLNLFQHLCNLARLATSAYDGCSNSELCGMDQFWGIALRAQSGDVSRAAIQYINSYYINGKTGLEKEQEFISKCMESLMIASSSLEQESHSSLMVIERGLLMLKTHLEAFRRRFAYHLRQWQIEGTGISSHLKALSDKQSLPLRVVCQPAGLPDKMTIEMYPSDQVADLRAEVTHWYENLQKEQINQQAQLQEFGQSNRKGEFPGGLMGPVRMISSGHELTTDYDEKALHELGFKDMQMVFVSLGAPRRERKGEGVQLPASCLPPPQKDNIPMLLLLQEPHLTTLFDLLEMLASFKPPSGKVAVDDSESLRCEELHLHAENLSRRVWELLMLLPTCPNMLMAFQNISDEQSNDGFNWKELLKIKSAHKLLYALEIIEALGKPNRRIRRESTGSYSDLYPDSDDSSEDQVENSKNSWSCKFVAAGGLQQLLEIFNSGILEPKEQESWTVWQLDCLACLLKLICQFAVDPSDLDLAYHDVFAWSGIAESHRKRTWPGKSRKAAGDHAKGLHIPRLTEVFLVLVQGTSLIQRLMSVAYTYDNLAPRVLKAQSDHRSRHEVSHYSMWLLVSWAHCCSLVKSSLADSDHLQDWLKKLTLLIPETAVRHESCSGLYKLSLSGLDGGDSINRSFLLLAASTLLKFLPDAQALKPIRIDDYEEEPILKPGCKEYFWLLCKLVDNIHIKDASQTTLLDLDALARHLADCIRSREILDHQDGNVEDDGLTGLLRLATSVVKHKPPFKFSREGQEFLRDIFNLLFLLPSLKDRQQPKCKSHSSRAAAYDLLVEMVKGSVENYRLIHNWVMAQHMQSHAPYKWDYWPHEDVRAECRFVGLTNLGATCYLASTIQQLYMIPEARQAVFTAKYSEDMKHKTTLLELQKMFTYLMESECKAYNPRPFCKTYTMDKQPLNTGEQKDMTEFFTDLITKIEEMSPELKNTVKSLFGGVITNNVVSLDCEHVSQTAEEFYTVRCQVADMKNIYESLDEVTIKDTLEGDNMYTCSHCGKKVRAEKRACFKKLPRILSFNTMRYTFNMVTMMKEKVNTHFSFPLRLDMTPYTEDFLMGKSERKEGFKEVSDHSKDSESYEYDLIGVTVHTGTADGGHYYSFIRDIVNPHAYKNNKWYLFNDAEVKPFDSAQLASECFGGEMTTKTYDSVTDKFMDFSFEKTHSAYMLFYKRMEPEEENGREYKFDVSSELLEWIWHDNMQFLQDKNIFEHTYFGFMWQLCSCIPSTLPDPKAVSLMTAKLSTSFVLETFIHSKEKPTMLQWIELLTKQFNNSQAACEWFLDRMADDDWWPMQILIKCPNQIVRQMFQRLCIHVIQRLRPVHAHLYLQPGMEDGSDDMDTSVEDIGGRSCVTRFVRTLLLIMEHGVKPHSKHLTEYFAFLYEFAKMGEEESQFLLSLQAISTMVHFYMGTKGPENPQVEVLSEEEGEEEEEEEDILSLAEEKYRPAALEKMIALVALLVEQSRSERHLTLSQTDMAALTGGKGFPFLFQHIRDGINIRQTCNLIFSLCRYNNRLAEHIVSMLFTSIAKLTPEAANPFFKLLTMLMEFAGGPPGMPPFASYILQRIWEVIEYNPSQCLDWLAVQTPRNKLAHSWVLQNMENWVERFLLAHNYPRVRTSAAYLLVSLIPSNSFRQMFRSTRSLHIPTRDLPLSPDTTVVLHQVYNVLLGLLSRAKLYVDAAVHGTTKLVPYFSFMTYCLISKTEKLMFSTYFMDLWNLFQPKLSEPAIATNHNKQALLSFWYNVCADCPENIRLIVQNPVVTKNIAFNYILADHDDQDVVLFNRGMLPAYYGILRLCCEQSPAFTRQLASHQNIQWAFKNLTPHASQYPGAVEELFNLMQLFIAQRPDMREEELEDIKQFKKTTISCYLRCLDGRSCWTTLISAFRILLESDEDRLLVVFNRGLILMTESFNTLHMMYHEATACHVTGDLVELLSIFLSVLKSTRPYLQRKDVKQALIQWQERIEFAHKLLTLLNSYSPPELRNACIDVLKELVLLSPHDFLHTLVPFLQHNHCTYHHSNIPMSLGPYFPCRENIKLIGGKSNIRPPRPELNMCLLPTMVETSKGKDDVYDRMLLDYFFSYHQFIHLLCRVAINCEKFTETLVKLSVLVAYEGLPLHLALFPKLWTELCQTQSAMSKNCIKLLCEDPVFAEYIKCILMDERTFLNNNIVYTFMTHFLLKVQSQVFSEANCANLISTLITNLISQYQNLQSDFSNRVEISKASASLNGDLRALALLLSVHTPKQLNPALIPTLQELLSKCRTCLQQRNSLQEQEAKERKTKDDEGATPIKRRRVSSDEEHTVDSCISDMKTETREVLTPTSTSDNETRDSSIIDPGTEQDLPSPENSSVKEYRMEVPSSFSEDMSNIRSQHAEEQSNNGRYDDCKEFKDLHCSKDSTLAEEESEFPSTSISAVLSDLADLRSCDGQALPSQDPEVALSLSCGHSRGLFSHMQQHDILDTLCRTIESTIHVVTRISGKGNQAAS

Cc1cccc(N(CCC#N)C(=O)CCl)c1C
inactive: [1] -0.119 | [2] -0.0707 | [3] -0.0489 | [4] -0.305 | [5] 0.163

— the supplement of paper PMC11732987, “Enantioselective OTUD7B fragment discovery through chemoproteomics screening and high-throughput optimisation” (Communications Chemistry, 2025)
